Test results: PubChem BioAssay AID1159580 (chemical genetic matrix, 2015)
In all, about 5,500 compounds went through this assay and about 2,000 (36%) were called active. Roughly 18% stayed inconclusive and do not appear here. No stated cut-off is given here; in the data, active means normalized growth mostly below about 0.91 (no sharp cut-off); inconclusive means no clear call, values can overlap the other calls; inactive means mostly above about 0.92. The list shows a part of the results.

Assay: chemical genetic growth profiling, strain panel (AID 1159580);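 further: tested at 20 µM; growth read once vehicle control cultures reached saturation at 30 °C; 1 = growth at the plate median or of vehicle wells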
Details: growth OD

Measured: normalized growth

CC(=O)Oc1ccccc1C(=O)Oc1ccccc1C(=O)O
inactive: S. cerevisiae deletion strains, locus YJR075W, strain HOC1, stronger effect = lower value 1.02 | S. cerevisiae deletion strains, locus YKL009W, strain mrt4, stronger effect = lower value 0.981 | S. cerevisiae deletion strains, locus YKL068W, stronger effect = lower value 0.985 | S. cerevisiae deletion strains, locus YKL085W, strain MDH1 (second series), stronger effect = lower value 0.998 | S. cerevisiae deletion strains, locus YKL085W, strain MDH1, stronger effect = lower value 0.998 | S. cerevisiae deletion strains, locus YKL160W, strain elf1, stronger effect = lower value 0.999 | S. cerevisiae deletion strains, locus YKL190W, strain CNB1, stronger effect = lower value 1 | S. cerevisiae deletion strains, locus YKR001C, strain vps1, stronger effect = lower value 0.979 | S. cerevisiae deletion strains, locus YKR026C, strain gcn3, stronger effect = lower value 1.01 | S. cerevisiae deletion strains, locus YKR091W, strain srl3, stronger effect = lower value 1 | S. cerevisiae deletion strains, locus YLL001W, strain dnm1, stronger effect = lower value 1 | S. cerevisiae deletion strains, locus YLL026W, stronger effect = lower value 1.01 | S. cerevisiae deletion strains, locus YLL041C, strain sdh2, stronger effect = lower value 1 | S. cerevisiae deletion strains, locus YLR027C, strain aat2, stronger effect = lower value 1.01 | S. cerevisiae deletion strains, locus YLR039C, strain RIC1, stronger effect = lower value 0.983 | S. cerevisiae deletion strains, locus YLR058C, strain SHM2, stronger effect = lower value 0.995 | S. cerevisiae deletion strains, locus YLR102C, strain apc9, stronger effect = lower value 0.976 | S. cerevisiae deletion strains, locus YLR113W, strain HOG1, stronger effect = lower value 0.977 | S. cerevisiae deletion strains, locus YLR221C, strain rsa3, stronger effect = lower value 0.998 | S. cerevisiae deletion strains, locus YLR258W, strain gsy2, stronger effect = lower value 0.994 | S. cerevisiae deletion strains, locus YLR262C, strain YPT6 (second series), stronger effect = lower value 1 | S. cerevisiae deletion strains, locus YLR262C, strain YPT6, stronger effect = lower value 0.969 | S. cerevisiae deletion strains, locus YLR268W, strain sec22, stronger effect = lower value 1 | S. cerevisiae deletion strains, locus YLR320W, strain mms22, stronger effect = lower value 0.998 | S. cerevisiae deletion strains, locus YLR330W, strain CHS5, stronger effect = lower value 0.992 | S. cerevisiae deletion strains, locus YLR342W, strain FKS1 (second series), stronger effect = lower value 0.99 | S. cerevisiae deletion strains, locus YLR342W, strain FKS1, stronger effect = lower value 1 | S. cerevisiae deletion strains, locus YLR357W, strain rsc2, stronger effect = lower value 1.01 | S. cerevisiae deletion strains, locus YLR370C, strain arc18, stronger effect = lower value 1 | S. cerevisiae deletion strains, locus YLR371W, strain rom2, stronger effect = lower value 0.975 | S. cerevisiae deletion strains, locus YLR384C, strain iki3, stronger effect = lower value 0.995 | S. cerevisiae deletion strains, locus YLR418C, strain cdc73, stronger effect = lower value 0.997 | S. cerevisiae deletion strains, locus YML016C, strain PPZ1, stronger effect = lower value 0.996 | S. cerevisiae deletion strains, locus YML032C, strain rad52, stronger effect = lower value 0.983 | S. cerevisiae deletion strains, locus YML120C, strain ndi1, stronger effect = lower value 1.01 | S. cerevisiae deletion strains, locus YML124C, strain tub3, stronger effect = lower value 0.992 | S. cerevisiae deletion strains, locus YMR058W, strain fet3, stronger effect = lower value 1.01 | S. cerevisiae deletion strains, locus YMR078C, strain ctf18, stronger effect = lower value 0.984 | S. cerevisiae deletion strains, locus YMR125W, strain sto1, stronger effect = lower value 0.986 | S. cerevisiae deletion strains, locus YMR129W, stronger effect = lower value 0.997 | S. cerevisiae deletion strains, locus YMR205C, strain PFK2, stronger effect = lower value 0.998 | S. cerevisiae deletion strains, locus YMR223W, strain ubp8, stronger effect = lower value 0.969 | S. cerevisiae deletion strains, locus YMR231W, strain pep5, stronger effect = lower value 0.996 | S. cerevisiae deletion strains, locus YMR263W, strain SAP30, stronger effect = lower value 1.01 | S. cerevisiae deletion strains, locus YMR307W, strain GAS1, stronger effect = lower value 0.995 | S. cerevisiae deletion strains, locus YNL067W, strain RPL9B, stronger effect = lower value 1.01 | S. cerevisiae deletion strains, locus YNL071W, strain lat1, stronger effect = lower value 1.01 | S. cerevisiae deletion strains, locus YNL128W, strain TEP1, stronger effect = lower value 1 | S. cerevisiae deletion strains, locus YNL153C, strain GIM3, stronger effect = lower value 1.01 | S. cerevisiae deletion strains, locus YNL183C, strain NPR1, stronger effect = lower value 0.921 | S. cerevisiae deletion strains, locus YNL209W, strain ssb2, stronger effect = lower value 1.01 | S. cerevisiae deletion strains, locus YNL233W, strain BNI4, stronger effect = lower value 0.999 | S. cerevisiae deletion strains, locus YNL248C, strain rpa49, stronger effect = lower value 0.925 | S. cerevisiae deletion strains, locus YNL250W, strain rad50, stronger effect = lower value 0.974 | S. cerevisiae deletion strains, locus YNL271C, strain bni1, stronger effect = lower value 0.971 | S. cerevisiae deletion strains, locus YNL298W, strain CLA4, stronger effect = lower value 0.979 | S. cerevisiae deletion strains, locus YNL307C, strain MCK1, stronger effect = lower value 0.983 | S. cerevisiae deletion strains, locus YNL322C, strain KRE1 (second series), stronger effect = lower value 0.998 | S. cerevisiae deletion strains, locus YNL322C, strain KRE1, stronger effect = lower value 1 | S. cerevisiae deletion strains, locus YNR049C, strain mso1, stronger effect = lower value 1.01 | S. cerevisiae deletion strains, locus YNR052C, strain pop2, stronger effect = lower value 0.975 | S. cerevisiae deletion strains, locus YOL006C, strain TOP1, stronger effect = lower value 1 | S. cerevisiae deletion strains, locus YOL012C, strain htz1 0.794 | S. cerevisiae deletion strains, locus YOL147C, strain pex11, stronger effect = lower value 0.991 | S. cerevisiae deletion strains, locus YOR001W, strain rrp6, stronger effect = lower value 0.972 | S. cerevisiae deletion strains, locus YOR061W, strain CKA2, stronger effect = lower value 0.995 | S. cerevisiae deletion strains, locus YOR069W, strain VPS5, stronger effect = lower value 0.992 | S. cerevisiae deletion strains, locus YOR070C, strain gyp1, stronger effect = lower value 1.02 | S. cerevisiae deletion strains, locus YOR080W, strain dia2, stronger effect = lower value 1 | S. cerevisiae deletion strains, locus YOR083W, strain WHI5, stronger effect = lower value 1.01 | S. cerevisiae deletion strains, locus YOR106W, strain vam3, stronger effect = lower value 1.01 | S. cerevisiae deletion strains, locus YOR136W, strain idh2, stronger effect = lower value 0.978 | S. cerevisiae deletion strains, locus YOR144C, strain elg1, stronger effect = lower value 0.991 | S. cerevisiae deletion strains, locus YOR184W, strain ser1, stronger effect = lower value 0.971 | S. cerevisiae deletion strains, locus YOR231W, strain MKK1, stronger effect = lower value 0.992 | S. cerevisiae deletion strains, locus YOR265W, strain rbl2, stronger effect = lower value 1.03 | S. cerevisiae deletion strains, locus YOR270C, strain vph1, stronger effect = lower value 1.01 | S. cerevisiae deletion strains, locus YOR290C, strain snf2, stronger effect = lower value 0.974 | S. cerevisiae deletion strains, locus YOR316C, strain cot1, stronger effect = lower value 0.978 | S. cerevisiae deletion strains, locus YPL051W, strain arl3, stronger effect = lower value 1.03 | S. cerevisiae deletion strains, locus YPL055C, strain LGE1, stronger effect = lower value 1.02 | S. cerevisiae deletion strains, locus YPL078C, strain atp4, stronger effect = lower value 0.998 | S. cerevisiae deletion strains, locus YPL106C, strain sse1, stronger effect = lower value 0.993 | S. cerevisiae deletion strains, locus YPL240C, strain hsp82, stronger effect = lower value 1.01 | S. cerevisiae deletion strains, locus YPL241C, strain CIN2, stronger effect = lower value 0.965 | S. cerevisiae deletion strains, locus YPL256C, strain CLN2, stronger effect = lower value 0.992 | S. cerevisiae deletion strains, locus YPR119W, strain clb2, stronger effect = lower value 0.991 | S. cerevisiae deletion strains, locus YPR141C, strain kar3, stronger effect = lower value 0.975 | S. cerevisiae deletion strains, locus YPR163C, strain tif3, stronger effect = lower value 0.987 | S. cerevisiae deletion strains, locus YPR167C, strain met16, stronger effect = lower value 0.988 | S. cerevisiae deletion strains, strain wtn01, stronger effect = lower value 0.998 | S. cerevisiae strains, strain wild type, stronger effect = lower value 0.998
